Laboratory results: PubChem BioAssay AID2384 (Southern Research Specialized Biocontainment Screening …, 2010)
Out of some 2,300 compounds screened, about 1,100 (48%) were called active. No rule for the calls is given here. So high a share suggests a set chosen from earlier hits. Some of the results follow. Measured potencies and affinities stand elsewhere.

Experiment: S. typhi counter-screen signal inhibition – fluorescence, 4 h, counter-screen for PhoP regulon inhibitor project, dose response (AID 2384)
Settings: S. typhi GFP reporter counter-screen; series mostly up to 150 µM

| Structure (SMILES) | inhibition |
| --- | --- |
| COc1c(Br)cc2c(C)c(C(=O)N3CCOCC3)oc2c1Br | inactive |
| Cn1c(=O)cc(SCC(=O)N2CCN(C3CCCCC3)CC2)c2ccccc21 | inactive |
| COc1ccccc1C(=O)N1CC2(C)CC1CC(C)(C)C2 (configuration not stated) | inactive |
| NC(=O)COc1c(-c2ccco2)oc2ccccc2c1=O | inactive |
| O=C(NCc1ccc2c(c1)OCO2)c1ccc2c(c1)C(=O)N(Cc1cccnc1)C2=O | inactive |
| Cc1ncc(CC(=O)n2cc(C(=O)c3cc(F)ccc3O)cn2)s1 | inactive |
| CCC(C)n1c(SCC(=O)NCc2ccco2)nnc1-c1cccc(S(=O)(=O)N2CCOCC2)c1 (configuration not stated) | inactive |
| COc1cc(C)c(Cl)cc1S(=O)(=O)n1cnc(C)c1 | inactive |
| CC1CC(C)CN(C(=O)c2ccc(NC(=O)c3ccc(=O)[nH]c3)cc2)C1 (configuration not stated) | inactive |
| COc1ccccc1NC(=O)CSC1CC(=O)N(c2ccc3c(c2)OCO3)C1=O (configuration not stated) | inactive |
| COc1cccc(NC(=O)N2CCCC(C(=O)Nc3ccccc3OC)C2)c1 (configuration not stated) | inactive |
| CN(C)/C=N/c1ncc(C(=O)c2ccc(Cl)cc2)s1 | inactive |
| CCN(CC)CCCCCCCCOC(=O)c1cc(OC)c(OC)c(OC)c1 | inactive |
| CSc1ccc(NC(=O)C(C)N2CCN(C)CC2)cc1 (configuration not stated) | inactive |
| CCn1cc(C(=O)NCCc2ccccc2)c(=O)c2cc(F)c(N3CCN(C)CC3)cc21 | inactive |
| O=C(CCc1nc2ccccc2s1)NC1CCOC1=O (configuration not stated) | inactive |
| CCOc1ccc2nc(NC(=O)C3=NNC(=O)CC3)sc2c1 | inactive |
| CCCCn1cnc2cc(NCc3cccc(OC)c3O)ccc21 | inactive |
| CCOc1ccccc1NC(=O)NS(=O)(=O)c1ccc(C)cc1 | inactive |
| Cc1cc(C)c(S(=O)(=O)Nc2cccnc2)c(C)c1 | inactive |
| Cc1ccc(S(=O)(=O)NC(C)(C)CSc2nnc(N)s2)cc1 | inactive |
| Cc1ccc(C)c(SCC(=O)Nc2ccc(S(=O)(=O)Nc3ncccn3)cc2)c1 | inactive |

| Structure (SMILES) | inhibition |
| --- | --- |
| CC(=O)Nc1ccc(S(=O)(=O)Nc2nc3ccccc3nc2Nc2cccc(S(N)(=O)=O)c2)cc1 | inactive |
| COC(=O)NNS(=O)(=O)c1ccc(C)cc1 | inactive |
| Cc1cccc(NCN2C(=O)c3ccccc3C2=O)c1 | inactive |
| COc1ccc(C(=O)NNS(=O)(=O)c2ccccc2)cc1OC | inactive |
| O=C(COC(=O)CNC(=O)c1ccccc1)Nc1ccc(F)c([N+](=O)[O-])c1 | inactive |
| CCOc1ccc(C2CC(=O)NC(SCC(=O)OC)=C2C#N)cc1 (configuration not stated) | inactive |
| COc1cc(S(=O)(=O)N2CCN(C(=O)c3ccco3)CC2)c(OC)cc1C | inactive |
| COc1ccc(-n2nnc3c(SCC(=O)N4CCCc5ccccc54)ncnc32)cc1 | inactive |
| Cc1c(C(=O)N2CCN(Cc3ccccc3)CC2)sc2ncnc(N3CCOCC3)c12 | inactive |
| O=C(Nc1ccccc1)c1cccnc1N1CCOCC1 | inactive |
| CCC(Sc1nccn1C)C(=O)Nc1nnc(C)s1 (configuration not stated) | inactive |
| N#Cc1ccc(C2=NC(C(F)(F)F)(C(F)(F)F)c3c(n(Cc4ccco4)c(=O)[nH]c3=O)N2)cc1 | inactive |
| COCCNC(=O)Cn1cnc2c1c(=O)n(C)c(=O)n2C | inactive |
| Cc1[nH]c2ccccc2c1/C=N/Nc1nc2ccccc2[nH]1 | inactive |
| Cc1cc(C)c2c(N)c(C(=O)c3ccc(Cl)c(Cl)c3)sc2n1 | inactive |
| O=C(O)c1cccc(NC2=Nc3cccc4cccc2c34)c1 | inactive |
| COc1ccc(Cn2nnnc2C(c2cc3ccc(OC)cc3[nH]c2=O)N2CCC(C)CC2)cc1 (configuration not stated) | inactive |
| CCCCCNC(=O)c1cn(CC)c2cc(N3CCN(C)CC3)c(F)cc2c1=O | inactive |
| O=C(CCC(=O)Nc1nnc(C2CCCCC2)s1)NCC1CCCO1 (configuration not stated) | inactive |
| COc1ccc(OC)c(S(=O)(=O)N2CCC(C(=O)NCc3ccccc3OC)CC2)c1 | inactive |
| COC(=O)C1=C(C(=O)OC)SC(=C2C(=S)C(C)(C)N(C(=O)C3CC3)c3ccccc32)S1 | inactive |
| COc1cccc(/C=N/NC(=O)CNC(=O)COc2cccc(C)c2)c1O | inactive |

| Structure (SMILES) | inhibition |
| --- | --- |
| COc1cc(/C=N/N(C)S(=O)(=O)c2ccc(C)cc2)cc([N+](=O)[O-])c1O | inactive |
| Nc1ccc(C(O)(C(F)(F)F)C(F)(F)F)cc1 | inactive |
| Cc1nnc(SCc2cnc(-c3ccc(C(C)C)cc3)s2)n1C | inactive |
| COC(=O)c1ccc(Cn2c(O)c(N=NC(N)=S)c3ccccc32)o1 | inactive |
| CC1CCCCN1S(=O)(=O)c1ccc(S(=O)(=O)NCCc2ccncc2)cc1 (configuration not stated) | inactive |
| NC(=O)c1ccsc1NC(=O)c1ccc2c(c1)CCCC2 | inactive |
| COc1ccc(/C=N/NC(=O)c2cccnc2)c(C(=O)O)c1OC | inactive |
| N#C/C(=C\c1ccc(O)c(O)c1)C(=O)c1ccc(O)c(O)c1 | inactive |
| COc1cc(/C=C(/C#N)C(=O)Nc2ccccc2)c(Br)cc1OCc1ccc(C(=O)O)cc1 | inactive |
| COc1ccc(OC)c(C(=O)c2ccc(C(=O)O)cc2)c1 | inactive |
| CC(Oc1ccc(/C=N/NC(=O)Cc2cccc3ccccc23)cc1)C(=O)O (configuration not stated) | inactive |
| COc1ccc(/C=N/NC2=NCCCCC2)c(OC)c1 | 15.8% [at 9.38 µM] (inactive) |
| COc1ccc2nc(C)cc(Nc3ccc(N4CCOCC4)cc3)c2c1 | inactive |
| COc1ccc(CNC(=O)C(c2cccs2)N(C(=O)c2csnn2)C2CC2)cc1 (configuration not stated) | inactive |
| COC(=O)c1ccc(NC(=O)c2ccccc2N(C)S(=O)(=O)c2ccccc2)cc1 | inactive |
| Cc1ccc(N/N=C/c2ccncc2)cc1 | inactive |
| Cc1ccc(-c2ccccc2NC(=O)CS(=O)CC(=O)Nc2ccc(C)c(Cl)c2)o1 (configuration not stated) | inactive |
| COc1ccc(-n2c3c(cc(C(=O)Nc4cccc(C)n4)c2=O)C(=O)CC(C)(C)C3)cc1 | inactive |
| CNc1nc(SC)n(C)c(=O)c1N=O | inactive |
| O=C(CCCCCn1c(=S)[nH]c2ccc(N3CCOCC3)cc2c1=O)NC1CCN(Cc2ccccc2)CC1 | inactive |
| CCOC(=O)c1cc(-c2ccc(F)cc2)n(CCC(=O)NC2CCN(Cc3ccccc3)CC2)c1C | inactive |
| Cc1ccc(NC(=S)Nc2ccc(S(=O)(=O)Nc3ncccn3)cc2)cc1Cl | inactive |

| Structure (SMILES) | inhibition |
| --- | --- |
| Cc1ccc(CCNC(=O)C2CCN(S(=O)(=O)N3CCCC3)CC2)cc1 | inactive |
| Cc1c(C)n(C)c2ccc(C(=O)NCCCN3CCCC3)cc12 | inactive |
| CC1CCN(c2nc3ccc(C(=O)NCCCN4CCCCC4)cc3s2)CC1 | inactive |
| O=C(c1ccc2c3c(cccc13)CC2)C1CCCN(Cc2ncc[nH]2)C1 (configuration not stated) | inactive |
| COCC1CCCN(Cc2cn[nH]c2-c2cc3ccccc3o2)C1 (configuration not stated) | inactive |
| O=c1cc(-c2ccc(Cl)cc2)[nH][nH]1 | inactive |
| COc1ccc2c(c1)c1nc(SCC(C)C)n(CCO)c(=O)c1n2C | inactive |
| O=C(CN(C(=O)CNS(=O)(=O)c1ccccc1)C1CCCC1)NCc1ccco1 | inactive |
| CN(C)S(=O)(=O)c1cccc(NC(=O)c2cnccn2)c1 | inactive |
| COc1ccc(C(=O)CSc2nnc(-c3cnccn3)n2Cc2ccco2)cc1 | inactive |
| CCn1c(CNC(=O)c2ccc(OC)cc2)nnc1SC | inactive |
| CC(=O)Nc1ccccc1-c1nc2ccc(C(=O)N3CCN(c4cc(C)ccc4C)CC3)cc2[nH]c1=O | inactive |
| Cn1cc(C(=O)N/N=C/C(Br)=C/c2ccccc2)ccc1=O | inactive |
| COc1cccc(/C=N/NC(=O)C(=O)N2CCCC2)c1O | inactive |
| COc1cccc(/C=N/NC(=O)CO/N=C(\C)c2cccs2)c1OC | inactive |
| COc1cccc(/C=N/NC(=O)CSCC(=O)Nc2ccccc2)c1O | inactive |
| C/C(=N\NC(=O)c1c(Br)c(C)nn1C)c1ccc(NC(=O)c2ccoc2C)cc1 | inactive |
| O=C(Nc1ccc2[nH]c(=S)sc2c1)Nc1ccccc1F | inactive |
| CC1=C([N+](=O)[O-])C(c2cccc(Br)c2)C2=C(N1)c1ccccc1C2=O (configuration not stated) | inactive |
| Cn1nnnc1SCc1nnc(-c2ccccc2Br)o1 | inactive |
| Cc1c(C)c2ccc(OC(C)C(=O)N[C@@H](Cc3c[nH]c4ccccc34)C(=O)O)c(C)c2oc1=O (some centres not stated) | inactive |
| COc1ccc(-c2nnn(-c3ccc(Cl)cc3Cl)c2N)cc1 | inactive |

| Structure (SMILES) | inhibition |
| --- | --- |
| CC(=O)Oc1ccc(C(=O)Nc2ccc3c(c2)C(=O)N(CCC(=O)O)C3=O)cc1 | inactive |
| Cc1ccccc1-n1ncc2c([N+](=O)[O-])cc([N+](=O)[O-])cc21 | inactive |
| COc1cc(NS(=O)(=O)c2ccc(NC(=S)Nc3ccccc3)cc2)nc(OC)n1 | inactive |
| Cc1ccc(-n2[nH]c(C)c(C=NCc3ccncc3)c2=O)cc1 | inactive |
| Cc1[nH]n(-c2ccccc2)c(=O)c1C(c1cccc([N+](=O)[O-])c1O)c1c(C)[nH]n(-c2ccccc2)c1=O | inactive |
| COc1ccc(CCNC(=O)CSc2ccc(-c3ccncc3)nn2)cc1 | inactive |
| O=C(CCN1CCC(c2ccccc2)C1)c1ccc2c(c1)OCCO2 (configuration not stated) | inactive |
| O=C(Nc1ccc2c(c1)OCCO2)C(=S)NCc1ccccc1 | inactive |
| Cc1ccc(N(C(=O)c2sc(C)nc2C)C(C(=O)NCc2ccco2)c2ccccc2)cc1 (configuration not stated) | inactive |
| COc1ccc(C2=NN3C(=O)c4c(ccc(OC)c4OC)C3C2)cc1 (configuration not stated) | inactive |
| O=[N+]([O-])c1cccnc1S(=O)(=O)c1ccccc1 | inactive |
| O=c1ccnc(Sc2ncccc2[N+](=O)[O-])[nH]1 | inactive |
| CC(=O)NS(=O)(=O)c1ccc(Nc2ccc([N+](=O)[O-])c3nonc23)cc1 | inactive |
| COc1ccc(CCN(C(=O)C(F)(F)F)C(C(=O)NC2CCCC2)c2cccs2)cc1 (configuration not stated) | inactive |
| CCCCNC(=O)NS(=O)(=O)c1ccc(C(=O)OC)o1 | inactive |
| CC(C)OC(=O)c1cccc(C(=O)Oc2ccc(Br)cc2)n1 | inactive |
| Nc1ccc(S(=O)(=O)Nc2ccc(Cl)nn2)cc1 | inactive |
| CN1CCN(C2=Cc3cc(Cl)ccc3Sc3cc(F)ccc32)CC1 | inactive |
| CN1CCN(c2ccc(C(=O)c3cn(-c4ccc(F)c(Cl)c4)nn3)cc2)CC1 | inactive |
